Hit rate of the full screen: of about 2,100 compounds, about 770 (37%) were called active.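 How the source made its calls: active means by-eye trace score of 1 for enhancers or -1 for inhibitors, so actives lie on both sides (some results past the limit were not filed as active); inactive means score 0, or 3 fluorescent, or 4 baseline rise.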 Some of the results follow.
These compounds were tested against G protein-activated inward rectifier potassium channel 2 (Homo sapiens) + G protein-activated inward rectifier potassium channel 1 (Homo sapiens) (UniProt P48051+P48549) (assay: GIRK1/2 thallium flux modulators, retest, confirmation, cell-based, HEK293 rmGlu8/hGIRK1/2, FluoZin-2 (AID 623911)). Settings: HEK293 rmGlu8/hGIRK1/2, thallium flux FluoZin-2; actives lie on both sides; glutamate co-added at its EC20 level.
Sequence of G protein-activated inward rectifier potassium channel 2 (Homo sapiens) + G protein-activated inward rectifier potassium channel 1 (Homo sapiens) (P48051 whole entry, looked up): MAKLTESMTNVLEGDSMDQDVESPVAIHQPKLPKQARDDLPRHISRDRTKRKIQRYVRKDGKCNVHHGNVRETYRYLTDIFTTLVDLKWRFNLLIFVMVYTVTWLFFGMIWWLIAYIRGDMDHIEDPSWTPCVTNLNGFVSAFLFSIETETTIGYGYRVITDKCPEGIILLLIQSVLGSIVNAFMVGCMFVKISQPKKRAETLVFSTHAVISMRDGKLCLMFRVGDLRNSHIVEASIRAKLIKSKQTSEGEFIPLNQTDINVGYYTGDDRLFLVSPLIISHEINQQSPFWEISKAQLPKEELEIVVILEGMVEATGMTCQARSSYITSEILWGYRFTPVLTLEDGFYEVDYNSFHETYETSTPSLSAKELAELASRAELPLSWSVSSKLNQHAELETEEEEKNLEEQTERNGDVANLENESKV
Sequence of G protein-activated inward rectifier potassium channel 2 (Homo sapiens) + G protein-activated inward rectifier potassium channel 1 (Homo sapiens) (P48549 whole entry, looked up): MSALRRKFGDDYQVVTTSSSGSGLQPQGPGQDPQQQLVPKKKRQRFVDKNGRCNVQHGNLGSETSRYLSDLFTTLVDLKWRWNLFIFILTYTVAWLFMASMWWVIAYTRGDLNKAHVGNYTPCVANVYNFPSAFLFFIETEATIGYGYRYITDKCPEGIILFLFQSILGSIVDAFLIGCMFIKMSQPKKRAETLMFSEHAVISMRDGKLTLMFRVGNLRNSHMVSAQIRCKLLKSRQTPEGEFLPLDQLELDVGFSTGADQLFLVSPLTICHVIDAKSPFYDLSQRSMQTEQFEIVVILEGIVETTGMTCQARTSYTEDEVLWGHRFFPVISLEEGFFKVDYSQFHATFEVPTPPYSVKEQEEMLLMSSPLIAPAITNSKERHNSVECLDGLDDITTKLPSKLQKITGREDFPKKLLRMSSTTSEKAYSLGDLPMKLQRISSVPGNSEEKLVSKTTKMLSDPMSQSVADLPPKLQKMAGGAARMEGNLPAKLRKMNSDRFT

Manual score, inactive:
COc1cc(NC(=O)CS(=O)(=O)c2ccc(C)cc2)cc(OC)c1OC 0
O=C(CSc1nc2ccccc2n1CCc1ccccc1)N1CCOCC1 0
Cc1ccc(-c2nnc(SCC(=O)Nc3ccc4c(c3)OCCO4)n2N)cc1 0
COc1ccc(Cl)cc1C(=O)CSc1nnnn1C1CCCC1 0
CCCc1nc2scc(-c3ccccc3)c2c(=O)n1N 0
C=CCN1C(=O)/C(=C2/Sc3ccccc3N2C)SC1=Nc1c(C)n[nH]c1C 0
CCNC(=S)N/N=C(\C)c1ccc(Cl)s1 0
COc1ccc(OC)c(Nc2cc(-c3ccccc3)nc(N)n2)c1 -0.5
O=C(O)c1oc2ccccc2c1CSc1ccccn1 0
Cn1c(=O)c2c(nc(-n3ccnc3)n2Cc2ccccc2)n(C)c1=O 0
Cc1ccc(C(=O)Nc2cnc3ccccn3c2=O)cc1 0
CN(C)CCNC(=O)c1cc2c(s1)-c1ccccc1OC2 0
CCC(=O)Oc1ccc(C/C(=N\O)c2ccc(O)cc2O)o1 0
O=C1CC(c2ccncc2)c2cc3c(cc2N1)OCCO3 (stereo not drawn) 0
Cc1cc(C)c2nc(SC(C)C(=O)NCC(=O)Nc3ccc(F)c(F)c3F)cc(C)c2c1 (stereo not drawn) 0
Cc1ccccc1NC(=S)NC(=O)CCc1ccccc1 0
O=C(Cc1ccccc1)Nc1nc(=O)c2ccccc2s1 0
COC(=O)c1sccc1NC(=O)CSc1ccccc1NS(=O)(=O)c1ccc(Cl)cc1 0
COc1cccc(N(CC(=O)Nc2cccc(C(C)=O)c2)S(C)(=O)=O)c1 0
CCOC(=O)c1ccccc1NC(=O)CSc1nnc(COc2ccccc2)n1CC -0.5
COc1cccc(C(=O)NC(=S)N2CCN(c3ccc(C(F)(F)F)cc3[N+](=O)[O-])CC2)c1 0.5
COc1cc(-c2nnc(CSc3nc4ccccc4s3)o2)cc(OC)c1OC -0.5
COc1cccc(NC(=O)CSc2nnc(-c3ccoc3C)n2-c2ccccc2)c1 -0.5
COC(=O)c1nc(NC(C)=O)n[nH]1 0
CC1CCC(n2c(=S)[nH]c3ccccc3c2=O)CC1 (stereo not drawn) 0.5
CSc1ccccc1C(=O)Nc1cccc(C(C)=O)c1 0
O=C(Cn1nc(Cc2ccncc2)c2ccccc2c1=O)N1CCN(C(=O)c2ccco2)CC1 0
COC(=O)COc1ccc(S(=O)(=O)Nc2ccccc2C(=O)OC)cc1 0
CC(C)NS(=O)(=O)c1ccc(OCC(=O)Nc2ccc3c(c2)OCO3)c(Cl)c1 0
O=C(COc1ccc(Br)cc1Br)NC(=S)N1CCCc2ccccc21 0
O=C(NC(=S)Nc1ccccc1N1CCCC1)c1ccccc1[N+](=O)[O-] 0
CC(C)CC(=O)Nc1cccc2c1C(=O)N(c1ccccc1)C2=O -0.5
Cc1ccccc1-n1nnc2c(=O)oc3ccccc3c21 0
CCc1cc2cccc(C)c2nc1SCC(=O)c1ccc(NC(C)=O)cc1 0
CC(C)n1c(O)c(N=Nc2ccccn2)c2ccccc21 0
C=C(C)C1CC=C(C)/C(=N/NC(=O)c2ccc(NC(=O)CCC)cc2)C1 (stereo not drawn) 0
CC1CSc2ccccc2NC1=S (stereo not drawn) 0
O=C(CCCCn1c(=O)c2ccccc2n(CC(=O)NC2CCCC2)c1=O)NCc1ccco1 0
Cc1ccc(C)n1-c1ccc(C(=O)NN)cc1 0
Cc1ccc(N2CC(C(=O)N/N=C/c3sccc3C)CC2=O)cc1 (stereo not drawn) 0.5
O=C(NNc1ncc(C(F)(F)F)cc1Cl)c1c(Cl)cccc1Cl 0
O=C(NCCCCNC(=O)c1cccnc1)c1cccnc1 0
CC(=O)Oc1ccc2c(c1)Oc1cc(OC(C)=O)ccc1C21OC(=O)c2ccccc21 3
CSC(=O)NC12CC3CC(CC(C)(C3)C1)C2 0
CC(C)OC(=O)/C(=C/c1cccnc1)NC(=O)c1ccccc1 0
COc1ccc(CNc2nc(-c3cccnc3)nn2C(=O)c2ccco2)cc1 0
COCCCNc1c2c3c(cccc3[nH]c1=O)C(=O)c1ccccc1-2 3
CC1(C)NC(=O)NC2(C)NC(=O)NC(C)(C)C12 (stereo not drawn) 0
CCCCCCc1cc2cc(C(=O)NC)c(=N)oc2cc1O 3
Cc1nnc2n(C3CCCCC3)c(=O)c3c4c(sc3n12)COC(C)(C)C4 0
CCNc1ccc2noc3c2c1C(=O)c1ccccc1-3 0
CCOc1ccc(-c2nc(-c3ccncc3)no2)cc1OCC 0.5
S=C1NC2=C(CCCC2)C2(CCCCC2)N1 0
CN1C(=O)c2oc3ccccc3c(=O)c2C1c1ccccn1 (stereo not drawn) 0
S=C(NN=C1CCCCCC1)Nc1ccc(Cl)cc1 0.5
O=C(Nc1nnc(-c2ccccc2F)s1)C1CCCO1 (stereo not drawn) 0
Clc1ccccc1-c1nnc2sc(-c3ccccn3)nn12 0.5
CCOC(=O)C1=C(C)N=C2SCCC(=O)N2C1c1sccc1C (stereo not drawn) 0
Clc1ccc(Cc2ccc(SCc3ccccc3)nn2)c(Cl)c1 0
COCCCN1C(=O)C(=O)/C(=C(/O)c2ccc(C)cc2)C1c1ccccc1 (stereo not drawn) 0
COc1ccc(CC(=O)Nc2cc(=O)n(C)c(=O)n2C)cc1 0
CCCCCNc1nc(-c2ccccc2)cs1 0
Cc1sc2ncnc(SCc3ccco3)c2c1C 0
COC(=O)NC(=S)Nc1ccc(Oc2ccc(Cl)cc2Cl)c(Cl)c1 0
C(/C=C/C=C/Nc1ccccc1)=Nc1ccccc1 3
CCCCCCn1cnc2c(c1=O)c1nc3ccccc3nc1n2/N=C/c1ccco1 0
CN(C)CCCOc1nc2c(c(=O)n(C)c(=O)n2C)n1C 0
Cc1cc(C(=O)N2CCN(CCc3ccccc3)CC2)no1 0
COc1cccc(NC(=O)COc2ccc(C)cc2)c1 0

Manual score, active:
CCOC(=O)c1c(C)oc2ccc(O)c(CN3CCCCC3)c12 -1
Fc1cccc2sc(Nc3nnc(-c4ccccc4)o3)nc12 1
CCCCN(C)C1=Nc2cccc3cccc1c23 -1
Cc1oc(-c2cccc(Cl)c2)nc1CN1CCC(C(=O)NCc2ccco2)CC1 -1
O=C(Nc1nnc(-c2ccco2)o1)c1ccc2ccccc2c1 1
O=C(CN1CCOCC1)Nc1ccc(C2CCCCC2)cc1 1
N#CC1=C(N)SC(N)=C(C#N)C1c1c(Cl)cccc1Cl -1
C=CCNC(=S)Nc1nc2c(cc1C(=O)OCC)CCCC2 1
COc1ccc(OCC(=O)NNC(=O)C(=O)Nc2ccc(C)cc2)cc1 1
Fc1ccc2nc(-c3ccccc3)nc(SCc3nnc(-c4ccccc4)o3)c2c1 1
COc1cc(C(=O)NC2CC3CCCC(C2)N3CC(=O)Nc2ccccc2)cc(OC)c1OC (stereo not drawn) -1
CC(Oc1ccc(Cl)cc1Cl)C(=O)NC(=S)N1CCc2ccccc21 (stereo not drawn) 1
O=C(NC(=S)N1CCN(Cc2ccc3c(c2)OCO3)CC1)c1ccc(Cl)cc1 1
CCN1C(=O)/C(=C/c2ccc(C)s2)NC1=S 1
CCOC(=O)CSc1nc2c(sc(=S)n2-c2ccccc2OC)c(=O)n1Cc1ccco1 -1
CCN1CCN(CCCOc2ccc(-c3ccccc3)cc2)CC1 -1
CCCc1ccc(OCC(=O)NNC(=S)NC(=O)c2ccco2)cc1 1
Fc1ccc2nc(Nc3nc4c(F)cccc4s3)sc2c1 1
Cc1cccc(NC(=S)NNC(=O)c2csc3c2CCCC3)c1 1
Cc1cc(C)c2[nH]c(=S)cc(C)c2c1 1
CCc1ccc(CNCCNCC(C)O)cc1 (stereo not drawn) 1
CC1(C)CC(=O)C2=C(C1)OC(/N=C/N1CCOCC1)=C(C#N)C2c1ccccc1 (stereo not drawn) -1
O=C(CCn1c(=O)oc2ccccc21)N1CCN(c2ccccc2Cl)CC1 -1
O=C(Nc1cccs1)Nc1c(F)c(F)c(F)c(F)c1F 1
O=C(NCc1ccc2c(c1)OCO2)C1CCN(Cc2cnn(-c3ccccc3)c2-n2cccc2)CC1 -1
CC(Sc1nnnn1C)C(=O)Nc1ccc(Oc2ccccc2)cc1 (stereo not drawn) 1
CCOc1ccc(OCCSc2nc3ccccc3[nH]2)cc1 1
CCc1c(C)c(C#N)c2nc3ccccc3n2c1NCc1ccco1 -1
CCN(CC)S(=O)(=O)c1cccc(S(=O)(=O)c2cccc(S(=O)(=O)N(CC)CC)c2)c1 -1
O=C(NC(=S)N1CCN(c2ccc(Cl)cc2[N+](=O)[O-])CC1)c1cccs1 1
O=C(NC(=S)Nc1ccc(N2CCCCC2)cc1)c1cccs1 1
O=C(Nc1nnc(-c2ccccc2Cl)o1)c1nc2ccccc2s1 1
O=C(Nc1nnc(-c2ccc3c(c2)CCCC3)o1)c1ccc(Cl)cc1Cl 1
COC(=O)c1cc2sccc2n1CC(=O)N1CCCc2ccccc21 -1
CC(C)n1cc(NC(=O)c2cc(-c3ccccc3)on2)cn1 1
COc1cc(NC(=O)Cc2cccs2)cc(OC)c1 1
CC(C)CN1C(=O)/C(=C/c2cccs2)NC1=S 1
CCOc1ccccc1Cn1c(=O)oc2ccc(C)cc21 -1
CC(C)Sc1oc(-c2ccco2)nc1S(=O)(=O)c1ccccc1 -1
